# In article PMC9911399, “Two distinct binding modes provide the RNA-binding protein RbFox with extraordinary sequence specificity”:
# Substitutions are numbered along the chain they refer to; changes in the protein carry UniProt numbers. The full ranking holds about 16,000 sequences; the median of “ka relative to ugcaugu” is about 0.0091, and the highest 2% start at about 0.032. The full list was thinned out, with the highest values kept by preference.
# T1: RBFOX1 RRM (Homo sapiens, UniProt Q9NWB1 109-208)
# T1 sequence: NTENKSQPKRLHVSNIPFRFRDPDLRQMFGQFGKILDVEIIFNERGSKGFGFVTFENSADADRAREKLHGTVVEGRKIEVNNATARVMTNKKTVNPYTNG
# B1: UCCGAUU (DNA:RNA)
# RNA: GGGAGACCGGAAUUCAGAUUGUCCUCCGAUUUUAAAUCCCGUCGUAGCCACCA
# DNA 1: CAATCTGAATTCCGGTCTCCC
# DNA 2: TGGTGGCTACGACGGGATT
# B2: CAACCGU (DNA:RNA)
# RNA: B1 RNA with U25C, C26A, C27A, G28C, A29C, U30G
# DNA 1: CAATCTGAATTCCGGTCTCCC
# DNA 2: TGGTGGCTACGACGGGATT
# B3: UACAUGG (DNA:RNA)
# RNA: B1 RNA with C26A, G28A, A29U, U30G, U31G
# DNA 1: CAATCTGAATTCCGGTCTCCC
# DNA 2: TGGTGGCTACGACGGGATT
# B4: UUGCUAC (DNA:RNA)
# RNA: B1 RNA with C26U, C27G, G28C, A29U, U30A, U31C
# DNA 1: CAATCTGAATTCCGGTCTCCC
# DNA 2: TGGTGGCTACGACGGGATT
# B5: GAUACGC (DNA:RNA)
# RNA: GGGAGACCGGAAUUCAGAUUGUCCGAUACGCUUAAAUCCCGUCGUAGCCACCA
# DNA 1: CAATCTGAATTCCGGTCTCCC
# DNA 2: TGGTGGCTACGACGGGATT
# B6: CGGGUUG (DNA:RNA)
# RNA: B1 RNA with U25C, C26G, C27G, A29U, U31G
# DNA 1: CAATCTGAATTCCGGTCTCCC
# DNA 2: TGGTGGCTACGACGGGATT
# B7: GGGGUUG (DNA:RNA)
# RNA: B1 RNA with U25G, C26G, C27G, A29U, U31G
# DNA 1: CAATCTGAATTCCGGTCTCCC
# DNA 2: TGGTGGCTACGACGGGATT
# B8: GGGGGGG (DNA:RNA)
# RNA: B5 RNA with A26G, U27G, A28G, C29G, C31G
# DNA 1: CAATCTGAATTCCGGTCTCCC
# DNA 2: TGGTGGCTACGACGGGATT
# B9: CGGGUUA (DNA:RNA)
# RNA: B1 RNA with U25C, C26G, C27G, A29U, U31A
# DNA 1: CAATCTGAATTCCGGTCTCCC
# DNA 2: TGGTGGCTACGACGGGATT
# B10: GUCGGGG (DNA:RNA)
# RNA: B5 RNA with A26U, U27C, A28G, C29G, C31G
# DNA 1: CAATCTGAATTCCGGTCTCCC
# DNA 2: TGGTGGCTACGACGGGATT
# B11: CACCGGG (DNA:RNA)
# RNA: B5 RNA with G25C, U27C, A28C, C29G, C31G
# DNA 1: CAATCTGAATTCCGGTCTCCC
# DNA 2: TGGTGGCTACGACGGGATT
# B12: GGGUUUA (DNA:RNA)
# RNA: B5 RNA with A26G, U27G, A28U, C29U, G30U, C31A
# DNA 1: CAATCTGAATTCCGGTCTCCC
# DNA 2: TGGTGGCTACGACGGGATT
# B13: CGGGGGG (DNA:RNA)
# RNA: B5 RNA with G25C, A26G, U27G, A28G, C29G, C31G
# DNA 1: CAATCTGAATTCCGGTCTCCC
# DNA 2: TGGTGGCTACGACGGGATT
# B14: GGGGUUA (DNA:RNA)
# RNA: B1 RNA with U25G, C26G, C27G, A29U, U31A
# DNA 1: CAATCTGAATTCCGGTCTCCC
# DNA 2: TGGTGGCTACGACGGGATT
# B15: GUGGCCC (DNA:RNA)
# RNA: B5 RNA with A26U, U27G, A28G, G30C
# DNA 1: CAATCTGAATTCCGGTCTCCC
# DNA 2: TGGTGGCTACGACGGGATT
# B16: GGGGUGG (DNA:RNA)
# RNA: B5 RNA with A26G, U27G, A28G, C29U, C31G
# DNA 1: CAATCTGAATTCCGGTCTCCC
# DNA 2: TGGTGGCTACGACGGGATT
# B17: GGGUGUC (DNA:RNA)
# RNA: B5 RNA with A26G, U27G, A28U, C29G, G30U
# DNA 1: CAATCTGAATTCCGGTCTCCC
# DNA 2: TGGTGGCTACGACGGGATT
# B18: CCGGGUG (DNA:RNA)
# RNA: B1 RNA with U25C, C27G, A29G, U31G
# DNA 1: CAATCTGAATTCCGGTCTCCC
# DNA 2: TGGTGGCTACGACGGGATT
# B19: GGGGGUG (DNA:RNA)
# RNA: B1 RNA with U25G, C26G, C27G, A29G, U31G
# DNA 1: CAATCTGAATTCCGGTCTCCC
# DNA 2: TGGTGGCTACGACGGGATT
# B20: GGGUGGU (DNA:RNA)
# RNA: B5 RNA with A26G, U27G, A28U, C29G, C31U
# DNA 1: CAATCTGAATTCCGGTCTCCC
# DNA 2: TGGTGGCTACGACGGGATT
# B21: CGGGGUG (DNA:RNA)
# RNA: B1 RNA with U25C, C26G, C27G, A29G, U31G
# DNA 1: CAATCTGAATTCCGGTCTCCC
# DNA 2: TGGTGGCTACGACGGGATT
# B22: ACGGGUG (DNA:RNA)
# RNA: B1 RNA with U25A, C27G, A29G, U31G
# DNA 1: CAATCTGAATTCCGGTCTCCC
# DNA 2: TGGTGGCTACGACGGGATT
# B23: GGGUGUG (DNA:RNA)
# RNA: B5 RNA with A26G, U27G, A28U, C29G, G30U, C31G
# DNA 1: CAATCTGAATTCCGGTCTCCC
# DNA 2: TGGTGGCTACGACGGGATT
# B24: CGGGUGG (DNA:RNA)
# RNA: B5 RNA with G25C, A26G, U27G, A28G, C29U, C31G
# DNA 1: CAATCTGAATTCCGGTCTCCC
# DNA 2: TGGTGGCTACGACGGGATT
# B25: CUGGACU (DNA:RNA)
# RNA: B1 RNA with U25C, C26U, C27G, U30C
# DNA 1: CAATCTGAATTCCGGTCTCCC
# DNA 2: TGGTGGCTACGACGGGATT
# B26: AUUAGUU (DNA:RNA)
# RNA: B5 RNA with G25A, A26U, C29G, G30U, C31U
# DNA 1: CAATCTGAATTCCGGTCTCCC
# DNA 2: TGGTGGCTACGACGGGATT
# B27: UACCGUC (DNA:RNA)
# RNA: B1 RNA with C26A, G28C, A29G, U31C
# DNA 1: CAATCTGAATTCCGGTCTCCC
# DNA 2: TGGTGGCTACGACGGGATT
# B28: ACUAUCA (DNA:RNA)
# RNA: B5 RNA with G25A, A26C, C29U, G30C, C31A
# DNA 1: CAATCTGAATTCCGGTCTCCC
# DNA 2: TGGTGGCTACGACGGGATT
# B29: UGGGUGG (DNA:RNA)
# RNA: B1 RNA with C26G, C27G, A29U, U30G, U31G
# DNA 1: CAATCTGAATTCCGGTCTCCC
# DNA 2: TGGTGGCTACGACGGGATT
# B30: GUCGUUC (DNA:RNA)
# RNA: B1 RNA with U25G, C26U, A29U, U31C
# DNA 1: CAATCTGAATTCCGGTCTCCC
# DNA 2: TGGTGGCTACGACGGGATT
# B31: GUGUGCG (DNA:RNA)
# RNA: B5 RNA with A26U, U27G, A28U, C29G, G30C, C31G
# DNA 1: CAATCTGAATTCCGGTCTCCC
# DNA 2: TGGTGGCTACGACGGGATT
# B32: UUGCGUC (DNA:RNA)
# RNA: B1 RNA with C26U, C27G, G28C, A29G, U31C
# DNA 1: CAATCTGAATTCCGGTCTCCC
# DNA 2: TGGTGGCTACGACGGGATT
# B33: UUGGGGG (DNA:RNA)
# RNA: B1 RNA with C26U, C27G, A29G, U30G, U31G
# DNA 1: CAATCTGAATTCCGGTCTCCC
# DNA 2: TGGTGGCTACGACGGGATT
# B34: GUGCGUG (DNA:RNA)
# RNA: B5 RNA with A26U, U27G, A28C, C29G, G30U, C31G
# DNA 1: CAATCTGAATTCCGGTCTCCC
# DNA 2: TGGTGGCTACGACGGGATT
# B35: UUGCGUG (DNA:RNA)
# RNA: B1 RNA with C26U, C27G, G28C, A29G, U31G
# DNA 1: CAATCTGAATTCCGGTCTCCC
# DNA 2: TGGTGGCTACGACGGGATT
# B36: UUGGGAA (DNA:RNA)
# RNA: B1 RNA with C26U, C27G, A29G, U30A, U31A
# DNA 1: CAATCTGAATTCCGGTCTCCC
# DNA 2: TGGTGGCTACGACGGGATT
# B37: CGUGUCC (DNA:RNA)
# RNA: B5 RNA with G25C, A26G, A28G, C29U, G30C
# DNA 1: CAATCTGAATTCCGGTCTCCC
# DNA 2: TGGTGGCTACGACGGGATT
# B38: UUGGGUG (DNA:RNA)
# RNA: B1 RNA with C26U, C27G, A29G, U31G
# DNA 1: CAATCTGAATTCCGGTCTCCC
# DNA 2: TGGTGGCTACGACGGGATT
# B39: UUGUGUG (DNA:RNA)
# RNA: B1 RNA with C26U, C27G, G28U, A29G, U31G
# DNA 1: CAATCTGAATTCCGGTCTCCC
# DNA 2: TGGTGGCTACGACGGGATT
# B40: CUUGUCC (DNA:RNA)
# RNA: B5 RNA with G25C, A26U, A28G, C29U, G30C
# DNA 1: CAATCTGAATTCCGGTCTCCC
# DNA 2: TGGTGGCTACGACGGGATT
# B41: UUGUCCC (DNA:RNA)
# RNA: B5 RNA with G25U, A26U, U27G, A28U, G30C
# DNA 1: CAATCTGAATTCCGGTCTCCC
# DNA 2: TGGTGGCTACGACGGGATT
# B42: CCGUGCG (DNA:RNA)
# RNA: B1 RNA with U25C, C27G, G28U, A29G, U30C, U31G
# DNA 1: CAATCTGAATTCCGGTCTCCC
# DNA 2: TGGTGGCTACGACGGGATT
# Target: T1, RBFOX1 RRM
# Experiment: EMSA; HiTS-Eq, 1 nM pool, 10 min; buffer printed only for the single-RNA assays: 10 mM Tris pH 7.5, 150 mM NaCl, 3.4 mM EDTA, 0.001% NP-40, 30 C
# Details: tags: His6 N-terminal (pET28a); label: 5' 32P
# Outline: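 Purified wild-type or mutant RbFox RRM at increasing concentrations was equilibrated with 1 nM of 5′-radiolabelled RNA carrying 7 randomized nucleotides for 10 min in 50 µL. Unbound RNA was separated by 8% native PAGE and sequenced. Relative association constants came from read-count changes of each RNA species compared with the control reaction, normalised to the cognate motif.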
row,Binder,binding signal
1,B1,0.00941 KA relative to UGCAUGU
2,B2,0.00135 KA relative to UGCAUGU
3,B3,0.0106 KA relative to UGCAUGU
4,B4,0.015 KA relative to UGCAUGU
5,B5,0.012 KA relative to UGCAUGU
6,B6,0.0491 KA relative to UGCAUGU
7,B7,0.0899 KA relative to UGCAUGU
8,B8,0.0247 KA relative to UGCAUGU
9,B9,0.0205 KA relative to UGCAUGU
10,B10,0.0181 KA relative to UGCAUGU
11,B11,0.00514 KA relative to UGCAUGU
12,B12,0.0165 KA relative to UGCAUGU
13,B13,0.0136 KA relative to UGCAUGU
14,B14,0.0364 KA relative to UGCAUGU
15,B15,0.0179 KA relative to UGCAUGU
16,B16,0.0333 KA relative to UGCAUGU
17,B17,0.0216 KA relative to UGCAUGU
18,B18,0.0271 KA relative to UGCAUGU
19,B19,0.0397 KA relative to UGCAUGU
20,B20,0.0199 KA relative to UGCAUGU
21,B21,0.0399 KA relative to UGCAUGU

row,Binder,binding signal
1,B22,0.0185 KA relative to UGCAUGU
2,B23,0.0275 KA relative to UGCAUGU
3,B24,0.0171 KA relative to UGCAUGU
4,B25,0.00842 KA relative to UGCAUGU
5,B26,0.00711 KA relative to UGCAUGU
6,B27,0.0072 KA relative to UGCAUGU
7,B28,0.00217 KA relative to UGCAUGU
8,B29,0.0279 KA relative to UGCAUGU
9,B30,0.0139 KA relative to UGCAUGU
10,B31,0.0191 KA relative to UGCAUGU
11,B32,0.0198 KA relative to UGCAUGU
12,B33,0.0118 KA relative to UGCAUGU
13,B34,0.0481 KA relative to UGCAUGU
14,B35,0.0447 KA relative to UGCAUGU
15,B36,0.0102 KA relative to UGCAUGU
16,B37,0.00858 KA relative to UGCAUGU
17,B38,0.0408 KA relative to UGCAUGU
18,B39,0.0403 KA relative to UGCAUGU
19,B40,0.0101 KA relative to UGCAUGU
20,B41,0.0102 KA relative to UGCAUGU
21,B42,0.0124 KA relative to UGCAUGU
